HTT aggregate = reduces HttQ103-GFP aggregates in PC12 cells | PC12 HttQ103-GFP aggregates, Acumen cytometry, 40 h | Potency, µM (highest dose often 46.1 µM), actives largely listed as inhibitors | 220,000 tested, 1.1% active; also: nearly all actives have a fitted effect of over 60% in size
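Read-out: GFP aggregate count by laser scanning cytometer (488 nm excitation, 500-530 nm emission, 1–25 µm objects >6 SD above background). Cells: PC12, inducible HTTex1-Q103-GFP, 100 nM tebufenozide; compounds titrated.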
12-hLO inh = inhibitors of human 12-lipoxygenase (ALOX12) | P18054 | purified 12-hLO, xylenol orange hydroperoxide absorbance | Potency, µM (top dose mostly 57.1 µM), most hits filed as inhibitors | 150,000 tested, 0.12% active | AID 1452; also: nearly all actives have a fitted effect of over 55% in size
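Purified human 12hLO (150 nM), preincubated 15 min with compound, then 40 uM arachidonic acid for 30 min, room temperature, Hepes pH 7.0 with 0.01% Triton X-100. Hydroperoxide detected by ferrous iron/xylenol orange; 573/405 nm absorbance ratio gives reaction progress.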
NPSR antagonist = neuropeptide S receptor (human) antagonism, cAMP; Q6W5P4; CHO-NPSR cells, cAMP TR-FRET, antagonist mode; Potency, µM (top dose mostly 38.3 µM), usual class: inhibitors; 220,000 tested, 1% active; AID 1461; also: nearly all actives have a fitted effect of over 50% in size
Target sequence (Q6W5P4 whole entry, looked up): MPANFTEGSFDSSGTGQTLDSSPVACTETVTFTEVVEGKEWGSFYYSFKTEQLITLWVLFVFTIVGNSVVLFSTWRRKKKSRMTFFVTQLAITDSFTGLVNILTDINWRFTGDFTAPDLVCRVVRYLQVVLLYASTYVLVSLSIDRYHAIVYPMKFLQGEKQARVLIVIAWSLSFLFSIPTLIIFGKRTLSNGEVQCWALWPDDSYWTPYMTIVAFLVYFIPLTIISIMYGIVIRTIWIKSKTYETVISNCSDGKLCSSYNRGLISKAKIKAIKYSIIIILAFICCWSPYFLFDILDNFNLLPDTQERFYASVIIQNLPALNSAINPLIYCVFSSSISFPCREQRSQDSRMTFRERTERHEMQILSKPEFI
PNC inhibitor = inhibitors of perinucleolar compartment assembly; PC3M PTB-GFP, PNC prevalence imaging, 16 h; hits give low values; activity change (PNC), negative = inhibition, % at 10 µM; 140,000 tested, 3.1% active; AID 2417;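 active = readout at or below -70, meaning at least 70% loss of cells showing the perinucleolar compartment, a nuclear body marking cancer cells; inconclusive = readout between -30 and a set limit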
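PC3M cells stably expressing PTB-GFP, 750–1000 cells/well, treated 16 h at 37 °C with compound (23 nl of library stock), in duplicate. After paraformaldehyde fixation and Hoechst stain, imaged at 20x; PNC prevalence scored by image analysis.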
HTT ATP protect = protects HTT-Q103 PC12 cells, measured by ATP | PC12 HTT-Q103 induced, cytoprotection, ATP luminescence, 40 h | Potency, µM (series often up to 56.4 µM), most hits filed as activators | 230,000 tested, 0.14% active | AID 1471; also: nearly all actives have a fitted effect of over 45% in size
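ATP quantification (ATPlite) reports survival of PC12 cells in which tebufenozide, 100 nM final, switches on Htt exon 1 with 103 glutamines linked to GFP; compounds are titrated.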
IMPase inh = cell-permeable inhibitors of inositol monophosphatase (IMPase) | AID 901 | 120,000 tested, under 10 active | inhibition (IP1 accumulation), % at 46.1 µM | CHO-M1 cells, IP1 accumulation, HTRF TR-FRET ratio; active = well fitted curve in the direction sought with a large enough effect in the signal ratio, not every such curve was filed as active; inconclusive = small, poorly fitted or top-dose-only effect, or a change in a side signal; inactive = no such curve, though single readings can be large or run the other way; the % refers to the signal ratio;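 also: cells stimulated with carbachol in lithium chloride buffer; higher means more IMPase inhibition seen as more IP1 and lower FRET ratio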
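Carbachol-driven Gq signalling in CHO-M1 cells (2000/well) generates IP1. Compounds that block IMPase raise IP1 and so reduce the FRET signal from Eu-anti-IP1 and d2-IP1 after a 10 min room-temperature lysis.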
A number is an active result; – = inactive; ? = inconclusive; · = not tested or not shown; ! = repeats disagree; [ ] = remark or other dose. In the library only some 3.3% were active in any assay of this set; here they are far more common. Unless noted, calls follow the shape of the dose curve; as a rule, active = well fitted curve in the direction sought with a large enough effect; inconclusive = small, poorly fitted or top-dose-only effect, or another doubt; inactive = no such curve, though single readings can be large; an effect the other way counts as inactive or inconclusive.

SMILES | HTT aggregate | 12-hLO inh | NPSR antagonist | PNC inhibitor | HTT ATP protect | IMPase inh
Nc1c2c(nc3sc4c(c13)CCCCC4)CCCC2 | ? | – | – | -113.0 | –[10 µM] | ·
CCn1cnc2c(Nc3cccc(Cl)c3)nc(N[C@@H]3CCCC[C@H]3N)nc21 | · | – | · | · | –[1.9 µM] | –
COC(=O)[C@@H]1C[C@@H]1[C@@H](NP(=O)(c1ccccc1)c1ccccc1)c1ccccc1 | · | · | · | · | – | ·
O=CN1C[C@H]2C[C@@H](C1)c1cccc(=O)n1C2 | · | · | · | · | – | ·
CC[C@@]12CCCN3CC[C@@]4(c5ccc(OC)c(O)c5N(C(C)=O)[C@H]4CC1)[C@H]32 | · | · | · | · | – | ·
CN(C)C(=S)SC(=S)N(C)C | 3.2µM | –[0.00818 µM] | · | · | – | ·
COC(=O)[C@@H]1[C@@H](C(=O)OC)C2(c3ccccc3-c3ccccc32)N(c2ccc(Cl)cc2)N1C#N | –[9.22 µM] | – | 6.3µM | – | –[10 µM] | ?
Cc1cccc(C2=NCC(=O)N(CC(=O)NCc3ccco3)c3sc4c(c32)CCCC4)c1 | 11.2µM | – | ? | ? | – | –
Oc1cc[c]([Hg][Cl])cc1 | 2.51µM | · | · | · | – | ·
O=[N+]([O-])c1ccc(O[C@H]2O[C@@H](CO)[C@@H](O)[C@@H](O)[C@@H]2F)c([N+](=O)[O-])c1 | · | – | · | · | –[1.9 µM] | –
O=C(c1ccc(Cl)cc1)C1CCCN(Cc2cccc3cnccc23)C1 (centres undefined) | 20µM | · | – | · | – | ·
CC12CN3CC(C)(CN(C1)C3c1cccnc1)C2=O (centres undefined) | – | – | – | – | – | –
CNc1ccc2oc(C[C@@H]3O[C@@]4(CC[C@H]3C)O[C@@H]([C@@H](C)C(=O)c3ccc[nH]3)[C@@H](C)C[C@H]4C)nc2c1C(=O)O | · | · | · | · | –[1.9 µM] | ·
O=C(O)c1cc(Cl)ccc1Cl | · | – | · | · | – | ·
C=C(C)[C@H]1Cc2c(ccc3c2O[C@H]2COc4cc(OC)c(OC)cc4[C@@H]2C3=O)O1 | · | – | · | · | –[1.9 µM] | –
COc1ccc(C(C)=O)cc1CC(C(=O)c1ccc(F)cc1)N(C)C (centres undefined) | – | – | – | -93.2 | –[10 µM] | –
CN(C)C(=S)SSC(=S)N(C)C | 1µM! | ? | ? | · | – | ·
CC[C@@H](CO)NC(=O)[C@H]1C=C2c3cccc4c3c(cn4C)C[C@H]2N(C)C1 | · | – | ? | · | ? | –
CCOc1cccc(=NC2CCCCC2)c2c(C)n(C)c(C)c12 | –[9.22 µM] | · | 7.9µM | · | –[10 µM] | ·
COc1ccc(C2=NCC(=O)N(CC(=O)NCc3ccco3)c3sc4c(c32)CCCC4)cc1 | – | – | ? | – | – | –
CC1(C)Cc2c(sc3c2C(=O)NC(c2cccnc2)N3)CO1 (centres undefined) | – | – | – | -101 | –[10 µM] | –
C/C(=N/OC(=O)N(C)C)c1ncc(C(F)(F)F)cc1N1CCOCC1 | – | – | – | -84 | – | –
COc1ccc(CCN(C)Cc2ccncc2)cc1OC | – | – | – | -91.5 | –[0.074 µM] | –
CCCCn1c(O)c(C(CC)=NCCN2CCOCC2)c(=O)[nH]c1=O | – | – | – | – | – | –
O=Cc1cn(Cc2ccccc2[N+](=O)[O-])c2ccccc12 | 14µM | – | – | – | · | ·
O=C(O)c1ccc2c(c1)C1C(Cl)C(Sc3ccccc3[N+](=O)[O-])CC1C(c1cccc([N+](=O)[O-])c1)N2 (centres undefined) | ? | · | – | · | · | ·
CCCC1C(C#N)=C(N)Oc2c1c(=O)oc1ccccc21 (centres undefined) | – | – | – | -98 | –[10 µM] | –
CC(C)C[C@H]1C(=O)N2CCC[C@@H]2[C@]2(O)O[C@](NC(=O)[C@H]3C=C4c5cccc6[nH]cc(c56)C[C@H]4N(C)C3)(C(C)C)C(=O)N12 | · | · | · | · | – | ·
CC(C)n1cc2c3c(cccc31)[C@@H]1C[C@H](C(=O)O[C@@H](C)[C@H](C)O)CN(C)[C@H]1C2 | · | – | · | · | –[1.9 µM] | –
C=C1C/C(=C\C)C(=O)O[C@@H]2CCN3CC=C(COC(=O)[C@]1(C)O)[C@H]23 | · | · | · | · | – | ·

Source: PubChem BioAssay
